{"source": "ChEMBL document CHEMBL3433997", "about": "“St. Jude Leishmania screening dataset” (2016)"}
{"molecular_target": "Hexose transporter 1 (Plasmodium falciparum) (UniProt O97467)", "assay": "ST_JUDE_LEISH: Cytotoxicity at 2uM final concentration against transgenic Leishmania Mexicana promastigotes LmPfHT that are glucose transport deficient and complemented with the Plasmodium falciparum hexose transporter. Activity is measured by DNA content using SYBR green in vitro", "format": "functional", "units": {"inhibition": "%"}}
{"smiles": "O=c1cc(NC[C@H]2CCC[C@@H]2NC2CCCc3c2[nH]c2ccccc32)[nH]c2ccccc12", "note": "(stereo not given in full)", "inhibition": -1.31}
{"smiles": "COc1cc2nc(C)nc(Nc3ccc(Oc4ccccc4)cc3)c2cc1OC", "inhibition": 2.09}
{"smiles": "Cc1cc(C)cc(CC(=O)N2CCC(n3c(C)nc4ccc(C)cc43)CC2)c1", "inhibition": 1.45}
{"smiles": "CCOC(=O)c1ccc2[nH]c(-c3ccc(C(=O)NC4CCN(Cc5ccccc5)CC4)s3)nc2c1", "inhibition": 4.85}
{"smiles": "CCCCNCc1ccc(-c2nc(CN(CCCn3ccnc3)C(=O)NC3CC3c3ccccc3)cs2)cc1", "note": "(stereo not given)", "inhibition": 3.79}
{"smiles": "COc1ccc2c(N/N=C/c3ccc([N+](=O)[O-])cc3)ccnc2c1", "inhibition": 4.33}
{"smiles": "O=C(Nc1cccc(-c2nn3ccccc3c2-c2ccnc(Nc3ccc(-c4cc[nH]n4)cc3)n2)c1)c1c(F)cccc1F", "inhibition": 10.3}
{"smiles": "CCN(CC)/C(=N/C(=N)Nc1ccc(C)cc1)NCCCCCCN/C(=N\\C(=N)Nc1ccc(C)cc1)N(CC)CC", "inhibition": 5.77}
{"smiles": "O=C(/C=C/c1ccc(C(F)(F)F)cc1)N1CCC(CCN2CCC(c3c[nH]c4ccccc34)CC2)CC1", "inhibition": 9.28}
{"smiles": "CCNc1cc(C(=O)N[C@@H](Cc2ccccc2)[C@H](O)CN[C@@H](C)c2ccccc2)cc(N2CCCC2=O)c1", "inhibition": 0.55}
{"smiles": "COc1cc(C(=O)Nc2ccc(-c3nc4ccccc4[nH]3)cc2)cc(OC)c1OC", "inhibition": 2.26}
{"smiles": "CCCNCc1ccc(-c2ccc(CN(Cc3ccc4c(c3)OCO4)C(=O)Cc3cccnc3)cc2)nc1", "inhibition": 15.2}
{"smiles": "COc1ccc2nc(N(CCCn3ccnc3)C(=O)C=Cc3cccs3)sc2c1", "inhibition": 3.16}
{"smiles": "CN1CCCN(Cc2ccc(-c3cccc(NC(=O)c4cccc(C#N)c4)c3)cc2)CC1", "inhibition": 4.85}
{"smiles": "CSc1cccc(NC(=O)c2cc3ccccc3oc2=O)c1", "inhibition": 0.06}
{"smiles": "CCN1CCN(CCNc2c3ccccc3nc3ccccc23)CC1", "inhibition": 80.6}
{"smiles": "CN(CCN(C)CC(O)c1ccc(Cl)c(Cl)c1)CC(O)c1ccc(Cl)c(Cl)c1", "note": "(stereo not given)", "inhibition": 9.66}
{"smiles": "COCCNCc1ccc(-c2ccc(CNC3CCN(Cc4ccccc4)CC3)cc2)cc1", "inhibition": 2.82}
{"smiles": "Nc1cccc(CNCc2cccc(-c3csc(-c4nc5ccccc5[nH]4)c3)c2)c1", "inhibition": 2.29}
{"smiles": "O=C1CSc2ccc(CNC3CCN(CCc4c(Cl)cnc5ccc(Cl)cc45)CC3)nc2N1", "inhibition": -0.05}
{"smiles": "CCN(CC)CCN(Cc1ccc(-c2ccc(C(F)(F)F)cc2)cc1)C(=O)Cn1c(CCC2CCCCC2)nc(=O)c2ccccc21", "inhibition": 1.35}
{"smiles": "Oc1cc(NC[C@H]2CCC[C@@H]2NCc2cc(Br)cc(Br)c2)nc2ccccc12", "inhibition": 4.07}
{"smiles": "N#Cc1cccc(-c2nc(NCc3cccc(C(F)(F)F)c3)nn2-c2cccc(C(F)(F)F)c2)c1", "inhibition": -0.35}
{"smiles": "Nc1c2c(nc3ccc(C(=O)Nc4ccc(Br)cc4)cc13)CCCC2", "inhibition": 6.08}
{"smiles": "CCOc1cc(C(=O)NCCc2ccc(Cl)c(Cl)c2)ccc1-c1nc2cc(Cl)ccc2[nH]1", "inhibition": 0.01}
{"smiles": "Oc1ccc2ccccc2c1C=NNc1nc(=Nc2ccccc2)nc(N2CCOCC2)[nH]1", "inhibition": 3.72}
{"smiles": "Cc1ccc2[nH]c(C)cc(=NN=Cc3ccc(Cl)cc3)c2c1", "inhibition": 0.61}
{"smiles": "Cc1c2c(nn1-c1ccccc1)C(c1ccccc1)N(c1ccccc1)C2=O", "note": "(stereo not given)", "inhibition": 0.43}
{"smiles": "COc1ccc(CNc2nc(Nc3cccc(C#N)c3)nc(Nc3cccc(C#N)c3)n2)cc1Cl", "inhibition": 0.95}
{"smiles": "COc1cc(NC(=O)c2sc(-c3ccc(Cl)cc3)cc2NC(=O)c2cccnc2)ccc1OCCN1CCCC1", "inhibition": 4.76}
{"smiles": "CCOC(=O)C(CO)NC(=O)c1ccc([N+](=O)[O-])o1", "note": "(stereo not given)", "inhibition": 2.06}
{"smiles": "Cc1[nH]c(C)c(-c2ccc(-c3ccc(C(F)(F)F)cc3C(F)(F)F)nc2)c(=O)c1Br", "inhibition": -2.4}
{"smiles": "O=C(Nc1ccc(C(F)(F)F)cc1)NC1CCN(CCCCCNC(=O)C2CC2c2ccc(Cl)c(Cl)c2)CC1", "note": "(stereo not given)", "inhibition": -1.93}
{"smiles": "Cn1c(=O)c2cc(C(=O)NCCCN3CCCCCC3)sc2c2ccccc21", "inhibition": 4.91}
{"smiles": "CCc1ccnc2c(N3CCCC3=O)cc(C(=O)N[C@@H](Cc3ccccc3)[C@H](O)CNC3CCOCC3)cc12", "inhibition": 0.4}
{"smiles": "NC(=O)c1ccccc1Nc1nc(Nc2cc[nH]n2)ncc1Cl", "inhibition": 4.28}
{"smiles": "FC(F)(F)c1ccc2[nH]c(-c3ccc(-c4cccc(CNCCc5cccnc5)c4)s3)nc2c1", "inhibition": 2.04}
{"smiles": "CCn1c(-c2ccccc2)cc2nnc3ccccc3c21", "inhibition": 5.32}
{"smiles": "COc1ccc(C(=O)C2CCN(CCCCNC(=O)c3ccc(NC(=O)c4cc(Cl)cc(Cl)c4)cc3)CC2)cc1", "inhibition": 4.08}
{"smiles": "COc1cccc(NC(=O)Nc2cc(C)nc3ccccc23)c1", "inhibition": 3.94}
{"molecular_target": "Glucose transporter (Leishmania mexicana) (UniProt O61059)", "assay": "ST_JUDE_LEISH: Cytotoxicity at 2uM final concentration against transgenic Leishmania Mexicana promastigotes LmGT2 that are glucose transport deficient and complemented with the L. Mexicana glucose transporter 2. Activity is measured by DNA content using SYBR green in vitro", "format": "functional", "units": {"inhibition": "%"}}
{"smiles": "O=c1cc(NC[C@H]2CCC[C@@H]2NC2CCCc3c2[nH]c2ccccc32)[nH]c2ccccc12", "note": "(stereo not given in full)", "inhibition": 5.67}
{"smiles": "COc1cc2nc(C)nc(Nc3ccc(Oc4ccccc4)cc3)c2cc1OC", "inhibition": -1.95}
{"smiles": "Cc1cc(C)cc(CC(=O)N2CCC(n3c(C)nc4ccc(C)cc43)CC2)c1", "inhibition": 1.51}
{"smiles": "CCOC(=O)c1ccc2[nH]c(-c3ccc(C(=O)NC4CCN(Cc5ccccc5)CC4)s3)nc2c1", "inhibition": 0.16}
{"smiles": "CCCCNCc1ccc(-c2nc(CN(CCCn3ccnc3)C(=O)NC3CC3c3ccccc3)cs2)cc1", "note": "(stereo not given)", "inhibition": 4.29}
{"smiles": "COc1ccc2c(N/N=C/c3ccc([N+](=O)[O-])cc3)ccnc2c1", "inhibition": 2.7}
{"smiles": "O=C(Nc1cccc(-c2nn3ccccc3c2-c2ccnc(Nc3ccc(-c4cc[nH]n4)cc3)n2)c1)c1c(F)cccc1F", "inhibition": 1.44}
{"smiles": "CCN(CC)/C(=N/C(=N)Nc1ccc(C)cc1)NCCCCCCN/C(=N\\C(=N)Nc1ccc(C)cc1)N(CC)CC", "inhibition": 5.53}
{"smiles": "O=C(/C=C/c1ccc(C(F)(F)F)cc1)N1CCC(CCN2CCC(c3c[nH]c4ccccc34)CC2)CC1", "inhibition": 3.39}
{"smiles": "CCNc1cc(C(=O)N[C@@H](Cc2ccccc2)[C@H](O)CN[C@@H](C)c2ccccc2)cc(N2CCCC2=O)c1", "inhibition": 1.24}
{"smiles": "COc1cc(C(=O)Nc2ccc(-c3nc4ccccc4[nH]3)cc2)cc(OC)c1OC", "inhibition": 3.39}
{"smiles": "CCCNCc1ccc(-c2ccc(CN(Cc3ccc4c(c3)OCO4)C(=O)Cc3cccnc3)cc2)nc1", "inhibition": 10.2}
{"smiles": "COc1ccc2nc(N(CCCn3ccnc3)C(=O)C=Cc3cccs3)sc2c1", "inhibition": -2.84}
{"smiles": "CN1CCCN(Cc2ccc(-c3cccc(NC(=O)c4cccc(C#N)c4)c3)cc2)CC1", "inhibition": 5.62}
{"smiles": "CSc1cccc(NC(=O)c2cc3ccccc3oc2=O)c1", "inhibition": -3.2}
{"smiles": "CCN1CCN(CCNc2c3ccccc3nc3ccccc23)CC1", "inhibition": 79}
{"smiles": "CN(CCN(C)CC(O)c1ccc(Cl)c(Cl)c1)CC(O)c1ccc(Cl)c(Cl)c1", "note": "(stereo not given)", "inhibition": 9.87}
{"smiles": "COCCNCc1ccc(-c2ccc(CNC3CCN(Cc4ccccc4)CC3)cc2)cc1", "inhibition": 5.2}
{"smiles": "Nc1cccc(CNCc2cccc(-c3csc(-c4nc5ccccc5[nH]4)c3)c2)c1", "inhibition": 1.68}
{"smiles": "O=C1CSc2ccc(CNC3CCN(CCc4c(Cl)cnc5ccc(Cl)cc45)CC3)nc2N1", "inhibition": -1.85}
{"smiles": "CCN(CC)CCN(Cc1ccc(-c2ccc(C(F)(F)F)cc2)cc1)C(=O)Cn1c(CCC2CCCCC2)nc(=O)c2ccccc21", "inhibition": 0.43}
{"smiles": "Oc1cc(NC[C@H]2CCC[C@@H]2NCc2cc(Br)cc(Br)c2)nc2ccccc12", "inhibition": 3.27}
{"smiles": "N#Cc1cccc(-c2nc(NCc3cccc(C(F)(F)F)c3)nn2-c2cccc(C(F)(F)F)c2)c1", "inhibition": -0.56}
{"smiles": "Nc1c2c(nc3ccc(C(=O)Nc4ccc(Br)cc4)cc13)CCCC2", "inhibition": 2.67}
{"smiles": "CCOc1cc(C(=O)NCCc2ccc(Cl)c(Cl)c2)ccc1-c1nc2cc(Cl)ccc2[nH]1", "inhibition": 1.26}
{"smiles": "Oc1ccc2ccccc2c1C=NNc1nc(=Nc2ccccc2)nc(N2CCOCC2)[nH]1", "inhibition": 0.2}
{"smiles": "Cc1ccc2[nH]c(C)cc(=NN=Cc3ccc(Cl)cc3)c2c1", "inhibition": -1.26}
{"smiles": "Cc1c2c(nn1-c1ccccc1)C(c1ccccc1)N(c1ccccc1)C2=O", "note": "(stereo not given)", "inhibition": 0.75}
{"smiles": "COc1ccc(CNc2nc(Nc3cccc(C#N)c3)nc(Nc3cccc(C#N)c3)n2)cc1Cl", "inhibition": -1.38}
{"smiles": "COc1cc(NC(=O)c2sc(-c3ccc(Cl)cc3)cc2NC(=O)c2cccnc2)ccc1OCCN1CCCC1", "inhibition": 6.19}
{"smiles": "CCOC(=O)C(CO)NC(=O)c1ccc([N+](=O)[O-])o1", "note": "(stereo not given)", "inhibition": 5.24}
{"smiles": "Cc1[nH]c(C)c(-c2ccc(-c3ccc(C(F)(F)F)cc3C(F)(F)F)nc2)c(=O)c1Br", "inhibition": 0.14}
{"smiles": "O=C(Nc1ccc(C(F)(F)F)cc1)NC1CCN(CCCCCNC(=O)C2CC2c2ccc(Cl)c(Cl)c2)CC1", "note": "(stereo not given)", "inhibition": -1.98}
{"smiles": "Cn1c(=O)c2cc(C(=O)NCCCN3CCCCCC3)sc2c2ccccc21", "inhibition": 5.05}
{"smiles": "CCc1ccnc2c(N3CCCC3=O)cc(C(=O)N[C@@H](Cc3ccccc3)[C@H](O)CNC3CCOCC3)cc12", "inhibition": 0.64}
{"smiles": "NC(=O)c1ccccc1Nc1nc(Nc2cc[nH]n2)ncc1Cl", "inhibition": 7.47}
{"smiles": "FC(F)(F)c1ccc2[nH]c(-c3ccc(-c4cccc(CNCCc5cccnc5)c4)s3)nc2c1", "inhibition": 4.6}
{"smiles": "CCn1c(-c2ccccc2)cc2nnc3ccccc3c21", "inhibition": 5.02}
{"smiles": "COc1ccc(C(=O)C2CCN(CCCCNC(=O)c3ccc(NC(=O)c4cc(Cl)cc(Cl)c4)cc3)CC2)cc1", "inhibition": 2.05}
{"smiles": "COc1cccc(NC(=O)Nc2cc(C)nc3ccccc23)c1", "inhibition": 2.43}
